S2 tox – Viability Counterscreen for Primary qHTS for Inhibitors of ATXN expression. S2 cells (HEK-293 line with an ATXN2-luciferase reporter) viability, CellTiter-Fluor protease fluorescence, 24 h. hit rate 0.49% among 400,000. Potency, µM (series often up to 56.7 µM), hits mostly cytotoxic. AID 651635, 2014; note: potency is the fitted concentration of half-maximal effect; nearly all actives have a fitted effect of over 40% in size
USP1 inh – Inhibitors of USP1/UAF1: Primary Screen. Ubiquitin carboxyl-terminal hydrolase 1 (Homo sapiens), O94782. recombinant USP1/UAF1, Ub-Rhodamine cleavage fluorescence. Potency, µM (doses to about 57.1 µM), inactives show top-dose activity change, negative = inhibition, actives largely listed as inhibitors. hit rate 0.23% among 390,000; note: potency is the fitted concentration of half-maximal effect; % is set by controls: 0 for no effect and ±100 for the full control effect; nearly all actives have a fitted effect of over 60% in size
Target sequence (O94782 whole entry, looked up): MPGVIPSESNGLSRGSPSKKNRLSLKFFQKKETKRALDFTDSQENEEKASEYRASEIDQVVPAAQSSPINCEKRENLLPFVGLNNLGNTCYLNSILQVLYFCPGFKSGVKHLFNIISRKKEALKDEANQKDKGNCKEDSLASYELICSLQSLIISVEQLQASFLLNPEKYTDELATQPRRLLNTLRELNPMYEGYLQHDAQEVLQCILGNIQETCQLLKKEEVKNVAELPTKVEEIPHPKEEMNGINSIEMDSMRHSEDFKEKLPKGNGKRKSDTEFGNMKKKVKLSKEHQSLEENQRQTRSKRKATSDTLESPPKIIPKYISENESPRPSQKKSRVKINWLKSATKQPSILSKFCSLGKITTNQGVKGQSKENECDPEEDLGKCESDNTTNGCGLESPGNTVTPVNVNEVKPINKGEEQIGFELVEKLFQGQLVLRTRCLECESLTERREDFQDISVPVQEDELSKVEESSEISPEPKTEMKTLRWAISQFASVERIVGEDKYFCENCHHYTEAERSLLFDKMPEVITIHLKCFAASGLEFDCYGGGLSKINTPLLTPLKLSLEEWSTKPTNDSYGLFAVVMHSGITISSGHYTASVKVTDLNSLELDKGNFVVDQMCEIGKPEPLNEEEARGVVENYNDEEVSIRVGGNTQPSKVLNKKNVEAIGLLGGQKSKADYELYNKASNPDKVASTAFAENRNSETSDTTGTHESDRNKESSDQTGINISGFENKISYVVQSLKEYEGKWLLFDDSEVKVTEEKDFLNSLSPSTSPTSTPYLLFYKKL
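USP1/UAF1 complex at 1 nM was preincubated with compound for 15 min at room temperature, then Ub-Rho substrate (150nM final) was added. Fluorescence (480/540 nm) was read kinetically, 6 reads every 60 seconds.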
USP2a inh – qHTS Assay for Inhibitors of Ubiquitin-specific Protease USP2a Using CHOP2 as the Reporter | USP2 core, Ub-CHOP2 coupled fluorogenic reporter, 485/531 | Potency, µM (doses to about 38.3 µM), for the others: at the highest dose activity change, negative = inhibition, hits mostly inhibitors | hit rate 0.01% among 330,000 | AID 463254, 2010;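 note: potency is the fitted concentration of half-maximal effect; plate controls were DMSO wells for no effect and full inhibition by NEM control for full effect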
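Deubiquitinase activity read as fluorescence (485/531 nm) after Ub-CHOP2 cleavage activates the enterokinase reporter on its substrate; USP2 core 10nM, Ub-CHOP2 and substrate 25nM each, 30min compound preincubation then 60min RT; data normalized to NEM, curves fitted.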
ATXN2 expr inh – Primary qHTS for Inhibitors of ATXN expression; HEK-293 ATXN2-luciferase reporter, luminescence, 24 h; Potency, µM (doses to about 57 µM), without a hit: top-dose activity change, negative = inhibition, usual class: inhibitors; hit rate 0.72% among 360,000; AID 1745845, 2022; note: potency is the fitted concentration of half-maximal effect; % is set by controls: 0 for no effect and ±100 for the full control effect; nearly all actives have a fitted effect of over 55% in size
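qHTS (up to 57 uM final) was run with 24 h compound exposure of reporter cells at 37 °C. Each well was multiplexed: SteadyGlo luminescence measured ATXN2-luciferase expression after a fluorogenic Gly-Phe-AFC viability readout (25 uM final).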
IL1B secr inh – qHTS for Inhibitors of Inflammasome Signaling: IL-1-beta AlphaLISA Primary Screen. THP-1 LPS/ATP IL-1B secretion, AlphaLISA, 16 h; stronger effect = lower value. activity change, % at 57.5 µM. hit rate 4.7% among 360,000. AID 743279, 2014; in the data active = activity change below about -50%; inconclusive = mostly about -30% to -49%; note: % is set by controls: 0 for no effect and ±100 for the full control effect
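THP-1 cells pretreated 1 hr with compounds (up to 57.5 uM final), then stimulated with LPS (250 ng/mL final) plus ATP (1.25 mM final); secreted IL-1B measured by AlphaLISA after 16 hr, decreased signal indicating inhibition.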
* = called active by the depositor; i = inactive; u = inconclusive; x = not tested or not shown; ! = not active in a repeat; [ ] = another dose, or the depositor's remark. Sampled rows, rich in hits. Any-hit rate of the full collection: about 4.8%. Unless noted, calls come from the whole dose curve; as a rule, active = well fitted curve in the direction sought with a large enough effect; inconclusive = small, poorly fitted or top-dose-only effect, or another doubt; inactive = no such curve, though single readings can be large; an effect the other way counts as inactive or inconclusive.

SMILES	S2 tox	USP1 inh	USP2a inh	ATXN2 expr inh	IL1B secr inh
S=C(NN=C(c1ccccc1)c1ccccn1)N(Cc1ccccn1)Cc1ccccn1	x	-15.4%	x	0.891µM*	-58.5*
Cn1c(Sc2ccc(Cl)cc2)c(C=O)c2ccccc21	i	-15.6%	2.1%	-0.6%	-81.0*
COc1ccc(C(O)C(CN2CCOCC2)c2ccccc2)cc1F (centres undefined)	i	-3.3%	1.3%	-6.1%	-10.4
CS(=O)(=O)c1ccccc1-c1nnc(NC(=O)Cc2ccccc2)o1	i	-9.9%	0.0%	-6.5%	-50.2*
CCCN(C(=O)c1cnccn1)c1c(N)n(Cc2ccccc2)c(=O)[nH]c1=O	i	-14.5%	-1.1%	1.4%	0.0
O=C(C#Cc1ccccc1)Nc1cccc(F)c1	u	-2.1%	-0.7%	u	-106.3*
NS(=O)(=O)c1ccc(NC(=O)/C=C/c2ccc(S(=O)(=O)NCc3ccco3)cc2)cc1	i	-3.8%	-0.8%	-18.1%	-52.0*
CCCCC1C(=O)N(c2ccccc2)N(c2ccc(O)cc2)C1=O (centres undefined)	7.94µM*	u	0.8%	5.62µM*	-109.0*
Fc1cccc(CSc2ccc(-c3cccs3)nn2)c1	x	-7.5%	x	x	x
C[C@@]12CCC=C[C@H]1[C@H](c1ccc3ccccc3c1)N(Cc1ccccc1)C2=O	i	-21.1%	6.0%	-12.0%	5.9
COc1ccc2c(c1)CC(C(=O)Nc1ccc(Br)c(C)c1)CO2 (centres undefined)	i	-21.7%	x	-1.9%	x
CC(=O)N1CCC[C@H]1C(=O)NCC1Cc2cc(-c3cnccn3)cc(Cl)c2O1 (some centres undefined)	i	x	x	x	x
Cc1cc(Nc2ccccc2O)nc(C)n1	i	-24.2%	x	11.9%	x
O=C(Nc1ccc(N2CCN(C(=O)c3ccco3)CC2)c(Cl)c1)c1cccs1	i	-10.0%	0.5%	u	-63.0*
O=C(O)c1ccc(NC2=C(Cl)C(=O)c3ccccc3C2=O)cc1	10µM*	-24.7%	5.0%	4.47µM*	10.3
CC(=O)N1CCc2cc(S(=O)(=O)NC(CC(C)C)C(=O)NCc3ccccc3Cl)ccc21 (centres undefined)	i	-19.7%	x	-5.5%	x
Cc1cccc(NC(=O)c2nc[nH]c2C(=O)N[C@@H](CC(C)C)C(=O)OC(C)(C)C)c1	u	-14.3%	2.4%	-24.7%	u
O=S(=O)(NC1c2cccc3cccc(c23)C1N1CCNCC1)c1ccc(Cl)cc1 (centres undefined)	u	-21.8%	1.9%	-17.3%[11.3 µM]	-60.4*
CC1CCCCC12NC(=O)N(CC(=O)OCC(=O)N(C)C1CCCCC1)C2=O (centres undefined)	i	-1.9%	0.9%	6.4%	4.1
O=C(COc1ccc(Cl)cc1)N(Cc1ccco1)c1ccccn1	i	-16.8%	x	24.0%	x
Cc1ccc2[nH]c(=O)c3cc(C(=O)NCCC(C)C)sc3c2c1	u	-25.8%	3.7%	-14.6%	-25.3
CN(Cc1c(F)cccc1Cl)C(=O)CNC(=O)c1sc2ccccc2c1Cl	i	-9.6%	-0.8%	-12.6%	-51.8*
CC(=O)c1cccc(NC(=O)CN2C(=O)c3ccccc3Sc3ncccc32)c1	u	-20.8%	x	-36.0%	x
CN(C)C(=O)NC(NC(=S)Nc1ccccc1)C(Cl)(Cl)Cl (centres undefined)	u	-25.2%	2.4%	-16.1%	-12.5
COc1cc(/C=C(\CC(=O)O)c2nc3ccccc3s2)cc(OC)c1O	x	-10.9%	-0.1%	6.8%	34.9
SMILES	S2 tox	USP1 inh	USP2a inh	ATXN2 expr inh	IL1B secr inh
CSCCC(C(=O)NC1CCCC1)n1c(-c2ccccn2)nc2ccccc21 (centres undefined)	x	x	x	x	-12.2
CC(=O)N(C)c1ccc(N2CCOCC2)c2c1C(=O)c1ccccc1C2=O	i	-19.3%	x	-17.2%	27.3
C=CC[C@H](CC(=O)N(CCO)Cc1ccccc1)C(=O)N[C@H](COC(=O)[C@@H](CC=C)CC(=O)OC(C)(C)C)c1ccccc1	x	u	2.1%	u	-64.5*
Cc1ccc(-n2ncc3c(SCc4ccccn4)ncnc32)c(C)c1	i	-17.6%	2.3%	1.4%	-69.2*
Cc1ccc2c(c1)C1CN(C)CCC1N2C(=O)COc1ccc(N(C)C(=O)C(C)(C)C)cc1 (centres undefined)	i	-1.0%	0.1%	-17.4%	-76.3*
COC(=O)c1ccccc1NC(=O)c1noc2c1CSc1ccccc1-2	x	6.2%	x	x	x
c1ccc(-c2cc(-c3nnc4n3N=C(c3ccc5ccccc5c3)CS4)[nH]n2)cc1	u	-6.5%	0.2%	u	-64.5*
Cc1occc1C(=O)Nc1cccc(-c2nc(CNC(=O)c3cc(-c4ccccc4)n[nH]3)c(C)o2)c1	i	x	x	x	x
O=C(c1ccccc1)c1c2c(cc3sc4ccccc4[n+]13)-c1cccc3cccc-2c13	10µM*	u	4.3%	u	-108.4*
COc1ccccc1N1CCN(C(=O)/C=C/c2c(Cl)nc3ccccn23)CC1	u	-32.2%	1.9%	u	-60.5*
Nc1nccnc1C(=O)OCC(=O)C12CC3CC(CC(C3)C1)C2	i	-12.4%	2.8%	11.3%	19.2
COc1ccc(S(=O)(=O)N2CCC[C@H]2C(=O)N2CCC[C@H]2C(=O)NCc2ccccc2)cc1C	i	x	x	-10.9%	0.0
C=CCOc1ccc(CN(C)CC(O)COc2cccc3ccccc23)cc1 (centres undefined)	i	-6.6%	0.7%	-25.4%	-59.2*
CC(C)(C)c1ccc(OCCNC(=S)Nc2ccccc2)cc1	i	-11.3%	-13.5%	-33.6%	-107.3*
Nc1nc(SCC(=O)Nc2cccc([N+](=O)[O-])c2)n[nH]1	i	-13.3%	-1.3%	-2.0%	20.5
C[C@H](CO)N1C[C@H](C)[C@@H](CN(C)S(=O)(=O)c2ccc(F)cc2)Oc2c(NC(=O)Nc3ccc(C(F)(F)F)cc3)cccc2C1=O	x	-36.0%	1.7%	u	-50.7*
CCOC(=O)c1ccc2c(c1)nc(SC(C)C(=O)NCC1CCCO1)n2CC (centres undefined)	i	-23.8%	3.7%	x	-3.0
CS(=O)(=O)c1ccc(-c2cccc3c2OC(CNC(=O)c2cc(C4CC4)[nH]n2)C3)cc1 (centres undefined)	i	x	x	x	x
CC(=O)NC(=C(Cl)Cl)S(=O)(=O)c1ccccc1	i	-1.5%	-4.4%	u	-100.1*
CC1=C(C(=O)N2CCCCCC2)CC(CC(=O)NC2CCCC2)C(=O)N1Cc1ccccc1 (centres undefined)	i	x	x	3.7%	-5.2
O=C(c1ccc(-c2ccccc2)cc1)C1CCCN(Cc2ccncc2)C1 (centres undefined)	i	-27.1%	-2.4%	-38.6%	-86.1*
CCN(c1cccc2ccccc12)S(=O)(=O)c1ccc(Cl)nc1	i	-22.3%	-0.8%	-9.4%	-75.4*

Screens deposited in PubChem by National Center for Advancing Translational Sciences (NCATS).
